Hit rate of the full screen: of about 190,000 compounds, about 280 (0.15%) were called active. The list comes from a sample in which actives are over-represented; it also holds similar structures and randomly drawn compounds. Unmarked numbers belong to inactive results. Cut-off read from the data, not from the text of the source: active = inhibition above about 27% (passing the limit was not always enough); inactive = the rest.
Each compound was assayed on HCMV UL50-UL53 nuclear egress complex (human cytomegalovirus) (assay: inhibitors of HCMV UL50-UL53 interaction, biochemical, HTRF (AID 1918969)). Settings: normalized percent inhibition, stronger effect = higher value, concentration not given here.
In the case of COc1ccc(C(=O)CSc2nc3nc[nH]c3c(=O)[nH]2)cc1, the inhibition is reported as -13.4%. For CCOC(=O)c1c(NC(=O)Cc2ccccc2)sc(C(=O)Nc2cccc(C(F)(F)F)c2)c1C, the inhibition was 8.1%. In the case of N#CC(C#N)=C1SCN(c2cccc(Cl)c2)CS1, the inhibition is reported as -5%. In the case of COc1ccc(OC)c(NC(=O)c2cc3c([nH]c2=O)CC(C)(C)CC3=O)c1, the inhibition is reported as 3.5%. CCN(CC)S(=O)(=O)c1ccc(N=Nc2c(O)[nH]c(=S)[nH]c2=O)cc1 was tested, and the inhibition was -70.2%. Compound CCN1C(=O)c2cccc3c(S(=O)(=O)Nc4cccc(C)n4)ccc1c23 has an inhibition of -9%. Compound O=c1c(-c2nnc3c(Cl)nc4ccccc4n23)coc2ccccc12 has an inhibition of -9.1%. Work on CCCCCCCCCCCCCCCC(=O)O[C@@H]1[C@@H](O)[C@@H](O)C([C@H](NC(=O)[C@@H]2C[C@@H](CCC)CN2C)[C@H](C)Cl)O[C@@H]1SC (stereo partly specified) yielded an inhibition of -4.7%. In the case of CC(C(=O)Nc1ccc(S(=O)(=O)N2CCCC2)cc1)N(C)Cc1ccc(F)cc1 (stereo unspecified), the inhibition is reported as -5%. For COc1cc(OC)cc(C(=O)N2N=C(c3c(-c4ccccc4)c4cc(Br)ccc4[nH]c3=O)CC2c2ccco2)c1 (stereo unspecified), the inhibition was 0.4%. Compound Cc1cc(C)c(C(N)=O)c(=O)[nH]1 has an inhibition of -10.3%. With CCN(CC)c1ccc2cc(-c3csc(-c4nc(-c5cc6ccc(N(CC)CC)cc6oc5=O)cs4)n3)c(=O)oc2c1 the inhibition was -0.5%. COc1ccc(NC(=O)CN2C(=O)C(C)(C)c3ccccc32)cc1 showed an inhibition of -13.1%. Compound CCOCCCNC(=O)N1Cc2c(sc3c2CCCC3)-n2cccc2C1c1ccc(N(C)C)cc1 (stereo unspecified) has an inhibition of -33.4%. Compound CCOC(=O)c1sc2cccc(F)c2c1S(=O)(=O)N1CC=C(c2ccccc2)CC1 has an inhibition of 6.4%. Cc1noc(C)c1C(=O)c1c(C)[nH]n(-c2ccccc2)c1=O was tested, and the inhibition was -25.3%. In the case of Cc1ccc(-n2c(=O)c3c(n4c(SCC(N)=O)nnc24)-c2ccccc2CC32CCCCC2)cc1, the inhibition is reported as -17.8%. COc1ccc(CC(=O)OCC(=O)Nc2cc(C)ccc2C)cc1 showed an inhibition of 20.6%. In the case of CCOc1ccc(NC(=O)CS(=O)(=O)c2cccc3nsnc23)cc1, the inhibition is reported as -37.5%. Cc1nn(C)cc1CN(C)C(=O)c1cnn2c(C(F)(F)F)cc(-c3ccc(Br)cc3)nc12 showed an inhibition of -24.9%. For OC(Cc1nc2ccccc2o1)c1ccccc1 (stereo unspecified), the inhibition was -3.6%. S=C(c1ccncc1)N1CCOCC1 showed an inhibition of -13.4%. For CNc1nc(OC)nc(N(C)C)n1, the inhibition was 11.3%. With O=C(NCc1cc2ccccc2s1)c1ccc(N2CCOCC2)nc1 the inhibition was -4.6%. Compound O=C1c2ccccc2C(=O)C1c1ccccc1F has an inhibition of -3.9%. With Cc1nnc(NC(=O)Cn2cnc3oc(C)c(C)c3c2=O)s1 the inhibition was -21.8%. CC(C)CSc1nccn2nc(-c3ccc(Cl)cc3)cc12 gave an inhibition of 15.5%. For COCC(=O)Nc1nc2nc(-c3ccccc3)cc(=O)n2[nH]1, the inhibition was -6.9%. For O=C(NC1CCCCCCC1)c1cccs1, the inhibition was -0.7%. For CC(C)CN(CC(C)C)C(=O)CCN1C(=O)c2ccccc2C1=O, the inhibition was -21.3%. With CCC(Sc1nc2ncccc2o1)C(=O)N(Cc1ccccc1)C(C)C (stereo unspecified) the inhibition was -29.3%. Cn1c(CCc2ccc(NC(=O)CN3C(=O)COc4ccccc43)cc2)nc2ccccc21 gave an inhibition of -5.5%. Compound COC(=O)c1sccc1NC(=O)c1cc(=O)n2c(nc3cc(C)c(C)cc32)s1 has an inhibition of -30.2%. Cc1nc(Nc2ccc(NC(=O)C(C)(C)C)cc2)cc(N(C)C)n1 was tested, and the inhibition was 7.9%. Cc1ccc(C)c(NC(=O)Cc2coc3ccc(C)cc23)c1 showed an inhibition of -31.3%. COc1cc(=O)[nH]c(SC(C)C(=O)Nc2ccccc2)n1 (stereo unspecified) was tested, and the inhibition was -5.6%. For Nc1nc(Nc2ccccc2)sc1C(=O)c1ccc(Br)cc1, the inhibition was -4.3%. Work on CCc1nn(CC(=O)NCC2CCCO2)c(=O)c2cc3ccccc3n12 (stereo unspecified) yielded an inhibition of -52.3%. Work on CC1CN(Cn2[nH]c(=O)ccc2=O)CC(C)O1 (stereo unspecified) yielded an inhibition of -7.4%. In the case of CCn1c(COC(=O)C2CSC3(C)CCC(=O)N23)nc2cc(S(=O)(=O)N(C)C)ccc21 (stereo unspecified), the inhibition is reported as -24.2%. In the case of COc1cccc(NC(=O)c2c(-c3cccnc3)noc2C)c1, the inhibition is reported as -15.4%. Work on CC1=C(C(=O)OCCOc2ccccc2)C(c2cccnc2)C2=C(CC(c3ccc(Cl)cc3)CC2=O)N1 (stereo unspecified) yielded an inhibition of -27.9%. Compound Cc1ccc(C)c2c1NC(c1ccc(Br)cc1)C1CC=CC21 (stereo unspecified) has an inhibition of -3.3%. Compound O=C(Nc1c[nH]c(=O)[nH]c1=O)c1ccco1 has an inhibition of -1.3%. CC1(C)Cc2cccc(Oc3ncnc4sccc34)c2O1 gave an inhibition of -13%. With CCOC(=O)c1noc2ncnc(N(CC)c3ccccc3)c12 the inhibition was -26.1%.

Reference: PubChem BioAssay AID1918969 (ICCB-Longwood Screening Facility, Harvard Medical School, 2023)
